# Results published in publication PMC4552634, “A New Set of Chemical Starting Points with Plasmodium falciparum Transmission-Blocking Potential for Antimalarial Drug Discovery” (PLoS ONE, 2015).
# About 3,200 (25%) of roughly 13,000 compounds showed an effect of 50% or more. The list shows a part of the results.
# System: P. falciparum stage V gametocytes
# Set-up: BacTiter-Glo ATP luminescence viability of purified stage V gametocytes in 384-well plates, per cent inhibition versus DMSO
# Settings: 48 h, 5 µM; inhibitor
row,Structure (SMILES),% Inhibition [%]
1,Cc1ccc2c(c1)c(-c1ccccc1)c(-c1ccccc1)n2CC(O)CN1CCN(CC=Cc2ccccc2)CC1 (centres unmarked) [TCMDC-123998],27.39
2,Nc1ncc(-c2ccsc2)c2ccc(-c3cnc[nH]3)cc12 [TCMDC-135369],-1.546
3,CCCc1ccc(NC(=O)c2cccc(CN3CCCN(Cc4cccc(O)c4)CC3)c2)cc1 [TCMDC-135978],12.81
4,CC(C)CNCc1cccc(-c2cccc(CN(CCCN3CCN(C)CC3)C(=O)NC3CCCCC3)c2)c1 [TCMDC-140633],106.9
5,CC(C)(CNC(=O)/C=C/c1ccc(Cl)c(Cl)c1)CNc1cc(=O)c2ccccc2[nH]1 [TCMDC-139404],-42.09
6,c1ccc(Oc2ccc(Nc3ccnc(Nc4ccc5cn[nH]c5c4)n3)cc2)cc1 [TCMDC-138574],-56.78
7,COCCN1CCC(CN(C)CC(C)(C)c2nc(-c3ccc(Cl)c(O)c3)c(-c3ccncc3)[nH]2)CC1 [TCMDC-140899],-71.13
8,O=C(NC1CCC(CN2CCC(c3c[nH]c4ccccc34)CC2)CC1)c1ccc(-c2cc(C(F)(F)F)ccc2Cl)o1 (centres unmarked) [TCMDC-140350],-5.918
9,CC(C)CN1C(=O)c2ccccc2C(C(=O)Nc2cccc(C#N)c2)C1c1cccs1 (stereo not drawn) [TCMDC-124758],44.13
10,CC(C)Nc1cc(C(=O)N[C@@H](Cc2ccccc2)[C@H](O)CNCc2cccc(C(F)(F)F)c2)c(F)c(N2CCCCS2(=O)=O)c1 [TCMDC-135538],3.895
11,CO[C@@H]1C[C@@H](C(=O)Nc2ccccc2)N(c2ccc(C#N)c3ccccc23)C1 [TCMDC-135413],86.31
12,COc1cc2ncnc(Nc3ccc(Br)c(Cl)c3)c2cc1OC [TCMDC-131909],14.07
13,O=c1[nH]c(Cc2ccccc2)nc2ccc(Cl)cc12 [TCMDC-123986],41.17
14,CC(=O)Nc1cccc(C(=O)Nc2cccc(-c3ccc(-c4nc5cc(C(F)(F)F)ccc5[nH]4)s3)c2)c1 [TCMDC-132138],13.04
15,COc1cccc(Cc2cnc3nc(N)nc(N)c3c2C)c1 [TCMDC-138060],-3.76
16,CO/C(=C\C=C\c1cc2cc(Cl)c(Cl)cc2[nH]1)C(=O)NC1CCN(CCNc2ccccc2)CC1 [TCMDC-139535],-22.32
17,CN1CCC(C(=O)Nc2ccc(-c3ccc(-c4nc5ccccc5[nH]4)cc3)cc2)CC1 [TCMDC-132187],59.64
18,COC(=O)C(NC(=O)NC1CCN(c2ccnc(Nc3ccc(F)cc3)n2)C1)c1ccccc1 (centres unmarked) [TCMDC-133595],4.499
19,O=C(NC1CCN(Cc2ccccc2)CC1)c1ccc(-c2nc3cc(Cl)c(F)cc3[nH]2)s1 [TCMDC-140100],2.226
20,Cc1cc(Oc2ccc(-n3ccnc3)cc2)nc(N2CCN(CCCN3CCCC3)CC2)n1 [TCMDC-132208],34.43
21,COc1ccc2ccc(OC)c(CNCCCCCCNCc3c(OC)ccc4ccc(OC)cc34)c2c1 [TCMDC-137796],140.1
22,COc1cccc(CNC(=O)[C@H]2CNCCN2C(=O)CCCc2ccccc2)c1 [TCMDC-141271],37.6
23,Cc1ccc(O)cc1Nc1ccnc2cc(-c3ccc(CN4CCCCC4)o3)ccc12 [TCMDC-138384],25.1
24,CN(C)c1ccc(-c2csc(C(=O)NC3CCCCN(Cc4ccc(C(C)(C)C)cc4)C3)c2)cc1 (centres unmarked) [TCMDC-134470],63.14

row,Structure (SMILES),% Inhibition [%]
1,O=C(NCc1ccc(C(=O)N2CCC(N3CCCCC3)CC2)cc1)c1cc(-c2cccc(C(F)(F)F)c2)ccc1O [TCMDC-139090],-1.594
2,Cc1cc(N2CCCCC2)nc2ccc(NC(=O)c3cc(=O)c4ccccc4o3)cc12 [TCMDC-123602],13.04
3,CN1CCC(NCc2cccc(-c3cccc(S(=O)(=O)NCc4ccccc4)c3)c2)CC1 [TCMDC-132377],104
4,COc1cc2c(cc1N1CCN(C)CC1)N(C(=O)Nc1ccc(-c3ccncc3)c(Cl)c1Cl)CC2 [TCMDC-139163],-33.93
5,Cc1ccc(CN2CCN(c3cc4c(cc3Cl)CCN4C(=O)Cc3ccc(Cl)c(NC(=O)Nc4cccc(C#N)c4)c3)CC2)cc1 [TCMDC-139471],12.97
6,CC(C)C[C@H](Nc1ccnc(NCC2CCCCC2)n1)C(=O)NCCOc1ccccc1 [TCMDC-134712],15.38
7,O=C(Nc1ccc(-c2nc3ccccc3[nH]2)cc1)c1ccc(N2CCCC2)c([N+](=O)[O-])c1 [TCMDC-124370],0.2157
8,CCCCCCCCCN(CCC)C(=O)[C@@H]1OC(C(=O)OC(c2ccccc2)c2ccccc2)=C[C@H](NC(=O)OC(C)(C)C)[C@H]1NC(C)=O [TCMDC-132020],-25.5
9,COc1cccc(CCNC(C)Cc2ccc(OCCCCOc3ccccc3)cc2)c1 (centres unmarked) [TCMDC-140020],127.9
10,Cc1cc(N)cc2[nH]c(-c3ccc(N)cc3)nc12 [TCMDC-124391],-6.074
11,Cc1cc(=O)c(-c2ccc(S(=O)(=O)c3ccc(Cl)cc3)cc2)c(C)[nH]1 [TCMDC-137417],53.38
12,CCc1cn2c3c(cc(C(=O)N[C@@H](Cc4ccccc4)[C@H](O)CNC4CCCCC4)cc13)N(CC)S(=O)(=O)CC2 [TCMDC-135572],99.29
13,O=C(Nc1ccc(Br)cc1)c1cc(Br)ccc1NS(=O)(=O)c1cc(C(F)(F)F)cc(C(F)(F)F)c1 [TCMDC-139753],-9.383
14,Cc1cccc(C(=O)NCCCN2CCC(NC(=O)/C=C/c3ccc(Cl)c(Cl)c3)CC2)c1 [TCMDC-133355],-67.88
15,COc1cc(NC(=O)NC(CCN2CCC3(CCc4ccccc43)CC2)c2ccc(Cl)c(Cl)c2)cc(OC)c1OC (centres unmarked) [TCMDC-141765],-19.84
16,Cc1[nH]c2ccc(-c3ccc(OC(F)(F)F)cc3)cc2c(=O)c1C#N [TCMDC-136129],23.98
17,CN1CCN(c2cc3c(cc2Cl)CCN3C(=O)Nc2ccc(NC(=O)c3ccc(C(F)(F)F)cc3)cc2)CC1 [TCMDC-139270],-10.1
18,CCN(CC)CCN(Cc1ccc(-c2ccc(C(F)(F)F)cc2)cc1)C(=O)Cn1c(CCc2cc(F)ccc2F)nc(=O)c2ccccc21 [TCMDC-140941],67.52
19,CC(C)Nc1cc(C(=O)N[C@@H](Cc2ccccc2)[C@H](O)CNC2CCCCC2)cc(N2CCCCS2(=O)=O)c1 [TCMDC-135203],21.45
20,CSc1ccc2ccccc2c1CCNCCCCNCCc1c(SC)ccc2ccccc12 [TCMDC-137763],109.4
21,Cn1c(N)c(N=O)c(=O)[nH]c1=O [TCMDC-123469],-4.943
22,CC1CCN(CC[C@H]2CCCN2S(=O)(=O)c2cccc(NC(=O)c3ccc(-c4ccccc4)cc3)c2)CC1 [TCMDC-141076],-81.19
23,NC(=O)c1ccccc1OCC(=O)Nc1cccc(-c2cccc(-c3nc4ccccc4[nH]3)c2)c1 [TCMDC-132127],20.22
24,CCCCCCCCc1[nH]c(C)c(Br)c(=O)c1Br [TCMDC-137433],43.41

row,Structure (SMILES),% Inhibition [%]
1,COc1ccccc1N1CCN(c2cccc3c2nc(-c2cncc(C#N)c2)n3CCNCc2ccccc2)CC1 [TCMDC-133412],-37.42
2,c1ccc(-c2ccc3c(Nc4ccc5[nH]ncc5c4)ccnc3c2)nc1 [TCMDC-138199],108.3
3,COc1ccc(CN2CCCN(Cc3cccc(C(=O)Nc4ccc(C)c(F)c4)c3)CC2)cc1 [TCMDC-135960],-17.45
4,CCCCOc1c(CNCCCCCCNCc2ccc3ccccc3c2OCCCC)ccc2ccccc12 [TCMDC-137975],107.4
5,Oc1ccc2c(CNCCc3ccccc3)c(O)ccc2c1CNCCc1ccccc1 [TCMDC-137582],-11.34
6,CN1CCN(c2ccc(Nc3c4ccccc4nc4ccccc34)cc2)CC1 [TCMDC-123912],39.23
7,CC1CN(c2cnn(Cc3ccc(NC(=O)Nc4ccc(F)cc4[N+](=O)[O-])cc3)c(=O)c2Cl)CC(C)N1 (centres unmarked) [TCMDC-141939],5.517
8,COc1ccc(CNC2CCN(C)CC2)cc1-c1ccc(S(=O)(=O)NCCc2ccccn2)s1 [TCMDC-132256],13.25
9,COc1ccc2ncc(F)c(CCN3CCC(CNC(=O)C(=O)c4c[nH]c5ccccc45)CC3)c2n1 [TCMDC-135874],3.215
10,Cc1cc2c(cc1C(F)(F)F)N(C(=O)Nc1ccc(OCCN(C)C)c(C(F)(F)F)c1)CC2 [TCMDC-139850],18.6
11,Cc1cccnc1CNc1nccc2c(C)c(C)[nH]c12 [TCMDC-134148],-85.57
12,Cc1cc(NC(=O)NCCN2CCC(NC(=O)c3ccc(C(F)(F)F)cc3)CC2)c2ccccc2n1 [TCMDC-136174],-43.73
13,CN(c1ccccc1)S(=O)(=O)c1cccc(NC(=O)c2ccc(-n3ccnc3)c([N+](=O)[O-])c2)c1 [TCMDC-125320],19.17
14,CCCC(C)N(Cc1ccc(C(C)(C)C)cc1)C(=O)c1cccc(OC)c1 (stereo not drawn) [TCMDC-139783],-10.58
15,CCOC(=O)c1ccc(NC(=O)Nc2ccc(Cn3ncc(N4CCCNCC4)c(Cl)c3=O)cc2)cc1 [TCMDC-133330],-19
16,Cc1cc(N/N=C/c2ccccc2[N+](=O)[O-])c2cccc(C)c2n1 [TCMDC-142073],-15.7
17,COc1cccc(C(=O)N2CCN(Cc3cccc(NC(=O)c4cccs4)c3)CC2)c1 [TCMDC-136327],-13.29
18,O=C(N[C@H]1CCN(Cc2ccc(OC3CCN(Cc4ccccc4)CC3)cc2)C1)c1ccc(Cl)c(Cl)c1 [TCMDC-140265],57.35
19,O=S(=O)(Nc1cccc(CCN2CCC(N3CCCCC3)CC2)c1)c1cccc2ccccc12 [TCMDC-134069],73
20,COc1ccc(-c2nc3c4cc(I)ccc4c4ccccc4c3[nH]2)cc1 [TCMDC-124198],-15.52
21,O=C(COc1ccc(C(=O)c2ccccc2)cc1)Nc1nccs1 [TCMDC-124432],-13.79
22,CC(=O)Nc1ccc(S(=O)(=O)N2CCN(c3nc(NC4CCCC4)c4ccccc4n3)CC2)cc1 [TCMDC-123869],2.309
23,c1ccc(CN2CCC(NCc3ccc(-c4ccc(CNC5CCCC5)cc4)cc3)CC2)cc1 [TCMDC-140492],108.5
